Results on 49 molecules are retold here after PubChem BioAssay AID1259421 (Broad Institute, 2018).

Molecules are shown by their SMILES. “And” between values parts separate entries of the source, which are not always exact repeats. Identical values can stand only once. Out of some 6,400 compounds screened, about 610 (9.5%) were called active. Cut-off read from the data, not from the text of the source: active = activity change below about -70%; inconclusive = no clear call, values can overlap the other calls; inactive = above that. Many of the other results were omitted from the sample, so actives are more common in it than they were. More than one record can exist for a structure, and the calls need not agree.

A short description of the test: Toxoplasma gondii ME49Luc growth in HeLa cells, luciferase, no IFN-y, primary screen (AID 1259421). The settings on record: T. gondii ME49Luc in HeLa, 72 h, stronger effect = lower value, concentration not given here.
As to `CS(=O)(=O)Oc1ccc2c(NC(N)=O)c(C(=O)c3ccc(Cl)cc3Cl)oc2c1`, the activity change, negative = inhibition is 6% (inactive) and -81.6% (active).
As for `COc1cc2c(cc1OC)Cc1cc(OC)c(OC)cc1Cc1cc(OC)c(OC)cc1C2`, the figure is 6.34% (inactive).
On to `CC(=O)[C@H]1CCC2C3C[C@H](C)C4=CC(=O)CC[C@]4(C)C3[C@@H](O)C[C@@]21C` (some centres undefined), for which the activity change, negative = inhibition was -2.39% (inactive).
The same measure for `O[C@H]([C@H](O)[C@@H]1CO1)[C@H]1CO1`: 5.39% (inactive).
The same measure for `CCOCCn1c(N2CCCN(C)CC2)nc2ccccc21`: 16.4% (inactive); for `C[C@@H]1CC2C3CCC4=CC(=O)C=C[C@]4(C)[C@@]3(F)[C@@H](O)C[C@]2(C)[C@@]1(O)C(=O)COP(=O)(O)O` (some centres undefined): 0.571% (inactive) and -5.12% (inactive); for `C[C@H](CCC(=O)O)[C@H]1CCC2C3C(=O)CC4CC(=O)CC[C@]4(C)C3CC(=O)[C@@]21C` (some centres undefined): 8.53% (inactive) and 10.4% (inactive).
Take `CCc1ccccc1OC[C@@H](O)CN[C@H]1CCCc2ccccc21`: the activity change, negative = inhibition was 23.1% (inactive) and 15.7% (inactive).
The same measure for `CCOc1ccc(-n2c([C@@H](C)N(Cc3cccnc3)C(=O)Cc3ccc(OC(F)(F)F)cc3)nc3ncccc3c2=O)cc1`: -0.654% (inactive); for `CCCN(CCc1cccs1)[C@H]1CCc2c(O)cccc2C1`: 10.9% (inactive).
With `CN(C)CCOc1ccc(-c2nc(-c3ccc4c(c3)CC/C4=N\O)c(-c3ccncc3)[nH]2)cc1`, the activity change, negative = inhibition was -76.7% (active).
As for `Cc1cccc(Oc2cnc(=O)[nH]c2)c1`, the figure is 9.21% (inactive); as for `C[N+](C)(C)CC(O)CC(=O)O` (centres undefined), -0.966% (inactive).
As for `NCCCCCCNS(=O)(=O)c1cccc2ccccc12`, the figure is 3.17% (inactive); as for `O=C1NCCc2[nH]c(-c3ccncc3)cc21`, -75.8% (active).
As to `C[C@]12CCC(=O)C=C1[C@@H]1C[C@@H]1[C@H]1[C@@H]3[C@@H]4C[C@@H]4[C@@]4(CCC(=O)O4)[C@@]3(C)CC[C@@H]12`, the activity change, negative = inhibition is -75.7% (active) and -36.5% (inactive).
`CN1[C@@H]2CC(OC(=O)[C@H](CO)c3ccccc3)C[C@H]1[C@H]1O[C@H]12` (some centres undefined): the activity change, negative = inhibition is 23.8% (inactive).
As for `CC(C)(C)NC(=O)[C@@H]1CC2CCCCC2CN1C[C@@H](O)[C@H](Cc1ccccc1)NC(=O)[C@H](CC(N)=O)NC(=O)c1ccc2ccccc2n1` (some centres undefined), the figure is 13.2% (inactive); as for `C#CC1(OCC(O)CN2CCN(c3ccccc3OC)CC2)CCCCC1` (centres undefined), 9.69% (inactive); as for `CCOC(=O)[C@H](CCc1ccccc1)N[C@@H](C)C(=O)N1C(=O)N(C)C[C@@H]1C(=O)O`, 6.47% (inactive).
The same measure for `CCCCCCCCCCCCCCCCCCCCCC(=O)O`: -1.78% (inactive).
As for `C#C[C@]1(O)CCC2C3CCC4=Cc5oncc5C[C@]4(C)C3CC[C@@]21C` (some centres undefined), the figure is -82.2% (active) and -83.7% (active); as for `O=C1Cc2c([nH]c3ccc(Br)cc23)-c2ncccc2N1`, 206% (inactive); as for `NC(N)=NCCC[C@@H](N)C(=O)O`, 13.4% (inactive).
With `Oc1cc(O)c2c(c1)O[C@H](c1ccc(O)c(O)c1)[C@@H](O)C2`, the activity change, negative = inhibition was 6.21% (inactive) and -16.6% (inactive).
Regarding `C#Cc1cnc2[nH]c(=O)n(C(CC)CC)c2n1`, the activity change, negative = inhibition is 0.376% (inactive).
As for `CCN(CC)C(=O)c1cccc(C)c1`, the figure is 17.6% (inactive) and -3.28% (inactive); as for `Cc1cc(I)ccc1Nc1c(C(=O)NOCC2CC2)cc(F)c(F)c1F`, -58.9% (inactive) and -87.6% (active); as for `O=[N+]([O-])c1cncn1CCN1CCOCC1`, 23.6% (inactive).
The same measure for `O=C1c2cccc(O)c2C(=O)c2c(O)cc(CO)cc21`: -11.5% (inactive); for `NC(N)=NC(=O)c1nc(Cl)c(N2CCCCCC2)nc1N`: 3.26% (inactive); for `Nc1nc2c(ncn2CCC(CO)CO)c(=O)[nH]1`: 11.1% (inactive).
As for `Oc1c(I)cc(Cl)c2cccnc12`, the figure is 24.2% (inactive); as for `Cc1nc(Cn2cnc3c2c(=O)n(C)c(=O)n3C)no1`, 8.05% (inactive).
Consider `COc1c(-c2ccc3cc(NS(C)(=O)=O)ccc3c2)cc(-n2ccc(=O)[nH]c2=O)cc1C(C)(C)C`, for which the activity change, negative = inhibition was 17.6% (inactive).
In the case of `CO[C@H]1C=CO[C@@]2(C)Oc3c(C)c(O)c4c(O)c(c(/C=N/N5CCN(C)CC5)c(O)c4c3C2=O)NC(=O)/C(C)=C\C=C/C(C)[C@H](O)[C@@H](C)[C@@H](O)[C@@H](C)[C@@H](OC(C)=O)[C@@H]1C` (some centres undefined), the activity change, negative = inhibition is -14.4% (inactive) and 12.2% (inactive).
As for `COC(=O)Nc1nc2ccc(SC(C)C)cc2[nH]1`, the figure is -47% (inactive) and -32.6% (inactive); as for `O=c1cc(-c2ccccc2O)oc2cc(O)ccc12`, 190% (inactive).
With `CCc1c2c(nc3ccc(O)cc13)-c1cc3c(c(=O)n1C2)COC(=O)[C@]3(O)CC`, the activity change, negative = inhibition was -93.3% (active).
For `O=C(c1ccc(OCCCc2cnc[nH]2)cc1)C1CC1`, the activity change, negative = inhibition was 31.1% (inactive).
As to `c1ccc2c(c1)CCCc1cc(NCCN3CCOCC3)nnc1-2`, the activity change, negative = inhibition was 12.2% (inactive).
As for `O=S(=O)(O)C(F)(F)F.O=S(=O)(O)C(F)(F)F.O=S(=O)(O)C(F)(F)F.[Bi]`, the figure is 11% (inactive); as for `COc1cc2ncn(-c3cc(OCc4ccccc4C(F)(F)F)c(C(N)=O)s3)c2cc1OC`, -75.1% (active).
As for `OCc1cncc(F)c1`, the figure is 11.3% (inactive).
The same measure for `CCCCc1oc2ccccc2c1C(=O)c1cc(I)c(OCCN(CC)CC)c(I)c1`: -58.9% (inactive); for `CN1CCCC(CN2c3ccccc3Sc3ccccc32)C1` (centres undefined): 11.8% (inactive) and 21.2% (inactive).
`O=C(O)[C@H](O)[C@H](O)[C@@H](O)[C@H](O)[C@H](O)CO`: the activity change, negative = inhibition was 15.3% (inactive) and -2.15% (inactive).
The same measure for `CC(=O)O[C@@H]1CC2C(C)(C)C(=O)C=C[C@]2(C)C2CC[C@@]3(C)[C@H](c4ccoc4)OC(=O)[C@H]4O[C@]43[C@@]21C` (some centres undefined): 22.1% (inactive); for `CC(=O)OCC(=O)[C@@]1(O)CCC2C3CCC4=CC(=O)CC[C@]4(C)C3=CC[C@@]21C` (some centres undefined): -0.754% (inactive).
